Laboratory results as given in PubChem BioAssay AID709 (SRMLSC, 2007).
About 3,600 (5.5%) of roughly 65,000 compounds were called active. The entries come from a sample that favours actives as a whole. A number with no mark means an inactive call.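 The calls were made as follows: active = at 10 µM, mean starting fluorescence two-fold or more over control wells; inactive = the rest.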

Assay: intrinsic fluorescence of library compounds, ex339/em460 – biochemical, MLSMR library, data from DPM-DC assay, artefact control, profiling panel (AID 709);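 also: signal is the first read of a kinetic run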
Details: compound autofluorescence, ex339/em460 nm, NADH buffer; at 10 µM; hits give high values; 1 = no-compound wells, NADH background

SMILES	fluorescence fold increase
CSc1nc(C)nc2c1c(=O)n(C)c(=O)n2C	1.11
COc1ccc(C(=O)OCC(=O)c2ccc(C)c(S(=O)(=O)N3CCOCC3)c2)cc1OC	1
COc1ccc(C2C(C(=O)N3CCN(c4ccc(OC)cc4)CC3)c3ccccc3C(=O)N2C)cc1 (configuration not stated)	1.12
CN1C(=O)c2ccc(NC(=O)c3c(F)c(F)c(F)c(F)c3F)cc2C1=O	2.11 (active)
COC(=O)COc1ccc2oc(=O)cc(C)c2c1	2.31 (active)
NC(=NC(=O)c1ccccc1)C1=C(O)CCC1=O	1.14
COc1cc2cc(CN(CCN3CCCC3)C(=O)Nc3ccccc3Cl)c(=O)[nH]c2cc1OC	2.13 (active)
O=C(CN1C(=O)C2C3C=CC(C3)C2C1=O)NCCc1ccccc1Cl (configuration not stated)	1.05
CN(c1ccccc1)c1ccc(/C=c2\s/c(=C(/C#N)C(=O)C(C)(C)C)n(Cc3ccco3)c2=O)cc1	0.95
COc1cc(-n2c(C)nc3cc(C(=O)NCc4ccco4)ccc32)cc(OC)c1OC	1.09
O=C(Nc1ccncc1)c1cc2ccccc2o1	1.02
Cc1ccc(C)c(NC(=O)C2CCCN2C(=O)OC(C)(C)C)c1 (configuration not stated)	1.17
CCOC(=O)CSc1nnc(NC(=O)c2cccc(S(=O)(=O)N3CCCC3)c2)s1	1.07
O.O.O.O=S(=O)([O-])OC[C@H]1O[C@@H](O[C@]2(COS(=O)(=O)[O-])O[C@H](OS(=O)(=O)[O-])[C@@H](OS(=O)(=O)[O-])[C@@H]2OS(=O)(=O)[O-])[C@H](OS(=O)(=O)[O-])[C@@H](OS(=O)(=O)[O-])[C@@H]1OS(=O)(=O)[O-].[Al]	1.14
O=S(=O)(Nc1ccc2nc(-c3ccco3)[nH]c2c1)c1ccccc1	2.12 (active)
O=C(CCn1c(=S)[nH]c2ccccc2c1=O)NCCCN1CCCC1=O	0.98

SMILES	fluorescence fold increase
COC(=O)c1cn(CC(=O)NCc2cccs2)c2ccccc12	1.12
COc1cc(C2C(C(=O)c3ccc(C)o3)=C(O)C(=O)N2Cc2cccnc2)ccc1O (configuration not stated)	1.02
CCOc1ccc(OCC)c(NC(=O)CSc2nnc(Cn3cnc4ccccc43)n2C)c1	1.12
CC1CCN(C(=O)CSc2ccc3nnc(-c4cccc(F)c4)n3n2)CC1	1.4
COc1c(O)cccc1-c1nnn(CCC(=O)OCC(=O)c2ccccc2)n1	1.07
c1ccc2cc3[nH]c(CN4CCCCC4)nc3cc2c1	1.35
COc1cccc(NC(=O)C(C)Oc2ccccc2)c1 (configuration not stated)	1.11
O=C1c2ccccc2-c2ncnc3c(N4CCOCC4)cc(N4CCOCC4)c1c23	1.04
O=C1[C@@H]2C(Cc3ccc(O)cc3)NC3(C(=O)Nc4ccc(F)cc43)[C@@H]2C(=O)N1c1ccc(F)cc1 (some centres not stated)	1.1
CC(C)C(=O)N1CCN(c2nc(-c3ccccc3)c3c(c2C#N)CC(C)(C)OC3)CC1	2.34 (active)
Cc1cccc(OCc2nnc(SCC(=O)N3CCN(C(=O)c4ccco4)CC3)n2C)c1C	1.11
Cc1nc2c(c(=O)n1Cc1ccco1)c1nc3ccccc3nc1n2Cc1ccccc1	2.65 (active)
Cc1ccc(Oc2nc3ccccc3n3c(C)nnc23)cc1	1.08
Cc1cc(C)nc(SCc2nnc(SCC(=O)OC3CCCCC3)o2)n1	1.08
COc1ccc(-c2nnc(SC(C)C#N)o2)cc1 (configuration not stated)	1.08
Cc1cccc(OCc2nnc(SCn3nnc4ccccc4c3=O)o2)c1	1.07
